Test [1] can be described thus: CCTE_Mundy_HCI_iCellGluta_NOG_NeuronCount: CCTE's Neurite Outgrowth Assay in iCellGluta cells for Neuron Count, Mundy Lab (AID 2284340; active means hit-call score of the fitted dose curve at least 0.9, where 1 is the maximum;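 further: cells fixed about 48 h after compound addition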). In a few lines: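 Neuron count read by automated high-content imaging of Hoechst 33342 and betaIII-tubulin/Alexa Fluor-488 labelling in human iPSC glutamatergic neurons. Activity fitted relative to DMSO.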
Test [2] is described as follows: CCTE_Mundy_HCI_iCellGluta_NOG_NeuriteCount: CCTE's Neurite Outgrowth Assay in iCellGluta cells for Neurite Count, Mundy Lab (AID 2284342; active means hit-call score of the fitted dose curve at least 0.9, where 1 is the maximum;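 further: chemical exposure about 48 hours starting 2 hours after plating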).
Test [3] in a line: Tanguay_ZF_120hpf_MO24: Oregon State University Tanguay Lab 24 Hour Post-fertilization zebrafish Assay for Mortality (AID 2284389). In a few lines: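 Embryo death at 24 hpf was recorded as present or absent in Tropical 5D zebrafish, dechorionated at 4 hpf and dosed statically from 6 hpf (28C, 0.64% DMSO); 5 uM trimethyltin chloride served as positive control.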
The nature of test [4]: Tanguay_ZF_120hpf_DP24: Oregon State University Tanguay Lab 24 Hour Post-fertilization zebrafish Assay for Delayed Development (AID 2284390). The essentials: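 Scored at 24 hpf as a binary present/absent call of delayed development by brightfield, with dead embryos not assessed. Embryos (5D wild type, chorion removed with pronase at 4 hpf) dosed statically from 6 hpf at 28 C in 0.64% DMSO.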

A short description of test [5]: Tanguay_ZF_120hpf_CRAN: Oregon State University Tanguay Lab 120 Hour Post-fertilization zebrafish Assay for Craniofacial Malformation (AID 2284397). In a few lines: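 Scoring of craniofacial malformation as a binary endpoint was done at 120 hpf by brightfield microscopy and was not done in dead embryos. Exposure was static, starting at 6 hpf, in dechorionated wild-type embryos held singly at 28C with 0.64% DMSO final.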

A short description of test [6]: Tanguay_ZF_120hpf_AXIS: Oregon State University Tanguay Lab 120 Hour Post-fertilization zebrafish Assay for Axial Malformation (AID 2284398). The essentials:
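Scoring was binary (present or absent) for body-axis defects, judged by brightfield imaging at 120 hpf in surviving larvae. Exposure was static at 28C from 6 hpf in chorion-free 5D wild-type embryos, with 0.64% DMSO vehicle.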

Test [7] is described as follows: CCTE_Deisenroth_DEVTOX-GLR_legacy_CellCount: (Legacy) Viability Assessment in CCTE's DevTox GLR-Endo Assay, Deisenroth Lab (AID 2284331). The conditions noted are these: actives raise or lower the signal. In a few lines: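 Human pluripotent RUES2-GLR cells differentiated 48 h with two 24-h-interval exposures, 10-point 1 nM–200 uM series, 0.2% DMSO. Fixed nuclei counted by high-content imaging (5 fields/well); bidirectional fit vs DMSO, n≥4.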

Test [8] deals with SRY-box transcription factor 17 (SOX17) Protein Expression, Deisenroth Lab, SOX17 (gene 64321). Nature of the test: CCTE_Deisenroth_DEVTOX-GLR_legacy_Sox17: (Legacy) CCTE's DevTox GLR-Endo Assay Evaluation of SRY-box transcription factor 17 (SOX17) Protein Expression, Deisenroth Lab (AID 2284341). The conditions noted are these: actives raise or lower the signal. In a few lines:
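RUES2-GLR human pluripotent cells differentiated toward endoderm for 48 h, dosed twice at 24 h intervals (1 nM–200 uM, 10 points). Imaging gives % SOX17+ cells (intensity >5x BMAD above pluripotent control median); bidirectional fit versus 0.2% DMSO.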

Test [9] concerns SRY-box transcription factor 2 (SOX2) Protein Expression, Deisenroth Lab, SOX2 (gene 6657). Nature of the test: CCTE_Deisenroth_DEVTOX-GLR_legacy_Sox2: (Legacy) CCTE's DevTox GLR-Endo Assay Evaluation of SRY-box transcription factor 2 (SOX2) Protein Expression, Deisenroth Lab (AID 2284346). The essentials:
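Percent Sox2-positive cells was scored by high-content imaging of 5 fields per well. Positivity cutoff was 5x BMAD over the directed endoderm control, and the DMSO median was subtracted. Cells were RUES2-GLR, dosed twice at 24-h intervals over 48 h of differentiation (1 nM-200 uM).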

A further test has as its system TTR (gene 7276). The test is described as follows: CCTE_GLTED_hTTR_0.5uM: CCTE's human Transthyretin (hTTR) Inhibition Assay, with 0.5uM TTR, Great Lakes Toxicology and Ecology Division (GLTED) Lab (AID 2284320). The essentials: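 Probe (ANSA) displacement from 0.5 uM human transthyretin was followed by fluorescence (ex 380, em 475) after a 2 h incubation with chemical. Activity was scored as signal loss and fitted positively relative to DMSO.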

The next test relates to SERPINA7 (gene 6906). The test is described as follows: CCTE_GLTED_hTBG: CCTE's human Thyroxine-binding Globulin (TBG) Inhibition Assay, Great Lakes Toxicology and Ecology Division (GLTED) Lab (AID 2284343; active means hit-call score of the fitted dose curve at least 0.9, where 1 is the maximum;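 further: active chemicals lower fluorescence versus DMSO baseline by displacing probe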). In a few lines: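 Fluorescence (ex 380/em 475) reports ANSA displaced from human TBG after a 2 h incubation with test chemical, without cells. Loss of signal indicates displacement, with DMSO serving as baseline.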

Test [10] in a line: CCTE_Deisenroth_5AR_NBTE_acceptor: CCTE's 5alpha-reductase NanoBRET Target Engagement Assay - Autofluorescence Screen, Deisenroth Lab (AID 2284321).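 Further: compound fluorescence in the acceptor channel under 460 nm excitation flags autofluorescence artifacts.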 Conditions: actives raise or lower the signal. In a few lines:
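Using three independent plate-reader runs, nominal 100 uM chemicals were checked for intrinsic fluorescence (ex 460 nm). DMSO defined the baseline for bidirectional fitting.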

For the next test, the system named is SRD5A2 (gene 6716). Nature of the test: CCTE_Deisenroth_5AR_NBTE_ratio: CCTE's 5alpha-reductase NanoBRET Target Engagement Assay - Ratio, Deisenroth Lab (AID 2284322). The conditions noted are these: actives raise or lower the signal. The essentials: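 SRD5A2-NanoLuc HEK293T; cmpd 10 nM-29.9 uM, 3 h preinc + testosterone tracer 2 h; NanoBRET ratio 650/460; bidirectional fit vs DMSO.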
In general terms: BRET reads energy transfer from a luciferase to a nearby fluorophore.

Test [11] in a line: IUF_NPC1_cytotoxicity_72hr: Cytotoxicity Assessment at 72 hours in the Leibniz Research Institute for Environmental Medicine (IUF) Neural Progenitor Cell Proliferation Assay (NPC1) (AID 2284332; active means hit-call score of the fitted dose curve at least 0.9, where 1 is the maximum;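 further: rising LDH signal means more cytotoxicity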). In a few lines:
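LDH in supernatant, resazurin→resorufin fluorescence (RFU), 72 h exposure, no re-dosing. Cells: primary hNPC spheres, one per well, EGF+FGF medium, 37C/5% CO2, pH 7.2-7.6. Fit: positive direction vs baseline and dynamic range.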

Test [12] can be described thus: VALA_TUBIPS_Antagonist_CellCount: Viability Assessment in the VALA Sciences human iPS-derived Endothelial Tubule Formation (TUBIPS) Antagonism Assay (AID 2284335; active means hit-call score of the fitted dose curve at least 0.9, where 1 is the maximum).
The nature of test [13]: VALA_MIGHUV1_ScratchOnly_WoundArea: VALA Sciences human Umbilical Vein Endothelial Cell Migration (MIGHUV) Assay, Area of Scratch Wound Inhibited Recovery (AID 2284336; active means hit-call score of the fitted dose curve at least 0.9, where 1 is the maximum). In a few lines: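 Wound area remaining after 24 h recovery imaged by Hoechst nuclear fluorescence in scratched HUVEC cultures, chemicals added within 30 min of scratching across a 6-point series. Gain of signal fitted against 0.1% DMSO; cytochalasin D positive control.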

Test [14] is described as follows: VALA_TUBHUV_Agonist_TubuleLength: VALA Sciences human Umbilical Vein Endothelial Tubule Formation (TUBHUV) Agonism Assay (AID 2284337; active means hit-call score of the fitted dose curve at least 0.9, where 1 is the maximum). In a few lines:
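Tubule length quantified by CD31 immunofluorescence imaging after fixation. HUVEC-HDF co-cultures (1:3) pre-grown 3 days with 10 ng/ml VEGF, then dosed 3 days in VEGF medium; 0.1 % DMSO vehicle baseline.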

Test [15] is described as follows: VALA_TUBIPS_Agonist_CellCount: Viability Assessment in the VALA Sciences human iPS-derived Endothelial Tubule Formation (TUBIPS) Agonism Assay (AID 2284338; active means hit-call score of the fitted dose curve at least 0.9, where 1 is the maximum).
Test [16] is described as follows: TAMU_PeakParms_SingleDonor1434_Asystole: Texas A&M University (TAMU) 1.5-hr Human Induced Pluripotent Stem Cell (iPSC)-derived Cardiomyocytes Calcium (Ca+2) Flux Assay for Cardiotoxicity: Asystole (quiescence of beating) (AID 2284328; active means hit-call score of the fitted dose curve at least 0.9, where 1 is the maximum). In a few lines: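 Average Ca2+-flux peak frequency (beats/s) was recorded in single-donor iPSC-derived cardiomyocytes after 90 min exposure (0.2–100 uM final, 0.5% DMSO). Asystole POD set as EC95 against DMSO, no preprocessing.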

Test [17] has as its system Brachyury (BRA) Protein Expression, Deisenroth Lab, TBXT (gene 6862). The test is described as follows: CCTE_Deisenroth_DEVTOX-GLR_legacy_Bra: (Legacy) CCTE's DevTox GLR-Endo Assay Evaluation of Brachyury (BRA) Protein Expression, Deisenroth Lab (AID 2284329). The essentials:
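Percent Bra-positive cells, scored by high-content imaging against a threshold of 5x BMAD over the undifferentiated control median, with the 0.2% DMSO median subtracted. RUES2-GLR cultures were dosed twice at 24 h intervals across a 48 h differentiation, at 1 nM–200 uM in ten steps, with n=4 replicates.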

Results filed as inconclusive are left out. Active and inactive are the calls of the source. How the source made its calls, unless noted: active means hit-call score of the fitted dose curve at least 0.9, where 1 is the maximum; inactive means score below 0.9.

By AC50 is commonly meant the concentration giving half of the maximal activity seen. As to `OCC(F)(F)C(F)(F)C(F)(F)C(F)(F)C(F)(F)C(F)(F)C(F)(F)C(F)(F)C(F)(F)C(F)(F)C(F)(F)F`, the AC50 in test [1] is 1.55 µM (active). Also, the outcome in [2], in [3], in [4], in test [5] and in test [6] was inactive.
`CN(Cc1cnc2nc(N)nc(N)c2n1)c1ccc(C(=O)N[C@@H](CCC(=O)O)C(=O)O)cc1`: the AC50 in [7] was 0.359 µM (active); in test [9], 0.0109 µM (active). Further, in test [8], the compound was classed as inactive.
For `O=P(O)(O)CCC(F)(F)C(F)(F)C(F)(F)C(F)(F)C(F)(F)C(F)(F)F`, in the test with TTR (gene 7276), the AC50 is 6.47 µM (active). Also, the compound was classed as inactive in test [1], in [2], in [3], in test [4], in [5] and in test [6].
With `CN(CCO)S(=O)(=O)C(F)(F)C(F)(F)C(F)(F)C(F)(F)C(F)(F)C(F)(F)C(F)(F)C(F)(F)F`, the result in test [3] and in [4] was inactive. Besides, the values for the AC50 in [5] and in test [6] were 29.5 µM (active) and 29.6 µM (active), respectively.
Consider `CCCCCCCCCCCCOC(=O)c1cc(O)c(O)c(O)c1`, for which the AC50 with SERPINA7 (gene 6906) was 4.45 µM (active).
Turning to `CCc1ccccc1O`, the compound was called inactive (in [10]; in the test on SRD5A2 (gene 6716)).
Regarding `O=C(CCCN1CCC(O)(c2ccc(Cl)cc2)CC1)c1ccc(F)cc1`, the result in test [11], in test [12], in test [13], in test [14] and in [15] was inactive.
Turning to `O=C(O)CCC(F)(F)C(F)(F)C(F)(F)C(F)(F)C(F)(F)C(F)(F)F`, in the test with TTR (gene 7276), the AC50 was 3.66 µM (active).
`CCCCCCCCCCCCOS(=O)(=O)O`: the AC50 in test [10] is 44.8 µM (active); with SRD5A2 (gene 6716) it was 83.9 µM (active).
On to `CN(C)CCOC(c1ccccc1)c1ccccc1`, for which the values for the AC50 in [7], in test [8] and in [9] were 63.9 µM (active), 58.1 µM (active) and 100 µM (active), respectively.
`O=C(c1ccccc1)c1ccccc1`: the AC50 in the test on SERPINA7 (gene 6906) was 40.2 µM (active).
For `NC(=NCCCCCCN=C(N)/N=C(\N)Nc1ccc(Cl)cc1)/N=C(\N)Nc1ccc(Cl)cc1`, the AC50 in test [10] is 50 µM (active); in the test on SRD5A2 (gene 6716), 81 µM (active).
On to `O=C1NS(=O)(=O)c2ccccc21`, for which the result in test [16], in test [17], in [7], in [11], in [8] and in test [9] was inactive.
For the compound `C=CC(=O)OCCC(F)(F)C(F)(F)C(F)(F)C(F)(F)C(F)(F)C(F)(F)C(F)(F)C(F)(F)F`, the compound was called inactive in [1], in [2], in [3], in test [4], in [5] and in test [6].

The record behind these values is PubChem BioAssay (EPA / NIEHS).
